Data published in PubChem BioAssay.

Assay: Pseudomonas biofilm growth suppression – PAO1 strain, BacTiter-Glo luminescence, LB-PBS, primary screen (AID 1144)
Conditions: P. aeruginosa PAO1 biofilm, 12 h, higher = more signal; call rule not given here

z-score, inactive:
COCCOC(=O)N1C(=O)[C@@]2(c3ccccc31)[C@H](c1ccc(O)cc1)N1[C@H](c3ccccc3)[C@H](c3ccccc3)OC(=O)[C@H]1[C@@H]2C(=O)Nc1nc2ccccc2s1 0.272
C=CCOC(=O)[C@H]1[C@@H]2C(=O)O[C@@H](c3ccccc3)[C@@H](c3ccccc3)N2[C@@H](c2ccc(OCCOC(=O)[C@H]3C[C@H]4C(=O)N[C@@H](CCCCN(C)C)C(=O)N4[C@H]3c3ccc(O)cc3)cc2)[C@]12C(=O)Nc1ccc(I)cc12 0.549
NC(=O)[C@@H]1[C@H]2C(=O)O[C@H](c3ccccc3)[C@H](c3ccccc3)N2[C@H](c2ccc(O)cc2)[C@@]12C(=O)Nc1ccccc12 -0.609
CC(C)C[C@@H]1NC(=O)[C@H](C(C)C)NC(=O)[C@@]23C(=O)N[C@@H](Cc4ccccc4)C2[C@H](C)[C@@]2(C)O[C@H]2C3/C=C/CC/C=C/CNC1=O (some centres undefined) -1.07
COC(=O)C(CC#Cc1ccc2c(c1)[C@]1(C(=O)N2)[C@H](c2ccc(OCCO)cc2)N2[C@H](c3ccccc3)[C@H](c3ccccc3)OC(=O)[C@H]2[C@@H]1C(=O)Nc1nc2ccccc2s1)C(=O)OC -1.39
O=C1NC(=O)C2C1C=CC(C(O)c1cc(C(F)(F)F)cc(C(F)(F)F)c1)N2Nc1ccccn1 (centres undefined) -0.162
Cc1ccc(S[C@]2(C(=O)NCCCN(C)C)CC(=O)N(Cc3cc(C(F)(F)F)cc(C(F)(F)F)c3)[C@@H]2c2ccc(CO)cc2I)cc1 0.463
C=C(C(=O)CC[C@@H](OC(=O)c1cccnc1)c1ccccc1OCCO)C(C)C -0.0644
COc1cc(NN2C(C(O)c3ccco3)C=CC3C(=O)N(c4ccccc4)C(=O)C32)cc(OC)c1OC (centres undefined) -0.225
COC(=O)[C@@]1(Cc2ccc(OC)cc2)[C@H]2c3cc(C(=O)N(C)C)n(CCc4ccccn4)c3C[C@H]2CN1C(=O)c1ccccc1 0.165
O=C(NC1CC1)[C@@H]1c2ccccc2C(=O)N(Cc2ccccc2Cl)[C@H]1c1ccc(CO)cc1 -0.764
COC(=O)[C@@]1(Cc2ccc(F)cc2)[C@H]2c3cc(C(=O)N(C)C)n(Cc4ccccc4)c3C[C@H]2CN1C(=O)c1ccccc1 -0.22
O=C1C2C=CC(C(O)CCc3ccccc3)N(Nc3ccccc3F)C2C(=O)N1c1ccccc1 (centres undefined) -0.315
C=C[C@H](CO[Si](CC)(CC)CC)N(Cc1ccc(OC(C)=O)c(OC)c1)S(=O)(=O)c1ccc(Br)cc1 0.451
O=C1O[C@@H](c2ccccc2)[C@@H](c2ccccc2)N2[C@@H](c3ccccc3OCCO)[C@]3(C(=O)Nc4ccc(C#CC5=CCCCC5)cc43)[C@@H](C(=O)N3CCCCCCC3)[C@H]12 0.189
CCOC(=O)[C@H]1C/C=C/C[C@H](C(=O)OCC)C(=O)O[C@H]2[C@@H](OC)O[C@H](CO)[C@@H](OC(=O)c3c(OC)cccc3OC)[C@@H]2OC1=O 0.0437
CCC(CC)C(O)C1C=CC2C(=O)NC(=O)C2N1Nc1ccc(Cl)cc1Cl (centres undefined) 0.34
CCOC(=O)C[C@H]1[C@H](OC(=O)c2ccc(C(=O)c3ccccc3)cc2)[C@@H](NC(=O)c2ccc3ccccc3c2)c2cc(OCCCO)ccc2N1C(=O)Cc1ccc(OC)cc1 -0.329
COC(=O)[C@@]1(CCC(=O)OC(C)(C)C)N=C(c2ccc(OCCCO)cc2)O[C@H]1c1ccccc1N=[N+]=[N-] -0.656
COC(=O)[C@@]1(Cc2ccc(OC)cc2)[C@H]2c3cc(C(=O)N(C)C)n(Cc4ccccn4)c3C[C@H]2CN1C(=O)c1ccccc1 0.691
CCCC[C@@H]1C[C@H]1[C@@H](NC(=O)c1ccccc1)c1ccc(C(=O)OC)cc1 -0.485
CCCCCCc1nc(-c2ccc(OC)nc2)cc2c1[Si](C(C)C)(C(C)C)O[C@H]2c1ccccc1 0.0731
COC(=O)C(CC#Cc1ccc2c(c1)[C@]1(C(=O)N2)[C@H](C(=O)Nc2nc3ccccc3s2)[C@H]2C(=O)O[C@H](c3ccccc3)[C@H](c3ccccc3)N2[C@@H]1c1ccccc1OCCO)C(=O)OC -0.438
CN(C)C(=O)[C@@]1(CCS(=O)(=O)c2ccccc2)COC(c2ccc(OCCCO)cc2)=N1 -0.26
